# Assay results from ChEMBL document CHEMBL3988442, “University of Dundee, Small-Polar-MMV Screening Library” (2021).
# The whole screen tested about 66,000 compounds, of which about 960 (1.5%) showed an effect of 50% or more. Shown is part of a subset that was picked to be rich in strong results.
# Tested on: Trypanosoma brucei
# Experiment: Trypanosoma brucei 72 hour study
# Assay type: functional, organism-based
# Design: scale not given: in the data most compounds retested in dose-response had high values
structure (smiles),measurement,setting,value
CN(C)C(=O)c1cc2c(nc1NCC1CC1)CCNCC2,Percent Effect,"30.3 µM, […]",-109.7%
COc1cccc(O[C@H]2CCN(c3nc(C)cc(C)n3)CC[C@@H]2O)c1,Percent Effect,"30.3 µM, […]",-10.89%
Cc1ccc(CN2CC3(CCN(C(=O)c4cscn4)C3)C2)o1.O=C(O)C(F)(F)F,Percent Effect,"30 µM, 30.03 µM",-9.237%
COc1ccc(OCCc2sc(C3(O)CCCNCC3)nc2C)cc1.Cl (stereo not given),Percent Effect,"30.3 µM, […]",34.01%
CN(C)CCNC(=O)C1Cc2nc(-c3ccsc3)sc2N1CC1CC1.O=C(O)C(F)(F)F (stereo not given),Percent Effect,"30.3 µM, […]",5.041%
Cc1ccoc1C(=O)N1C[C@H](OCc2cccnc2)[C@H]2OCCC[C@H]21.O=C(O)C(F)(F)F,Percent Effect,"30 µM, 30.03 µM",55.38%
CN(CCn1cnnc1)S(=O)(=O)c1ccc(C(F)(F)F)nc1,Percent Effect,"30 µM, 30.03 µM",-27.18%
c1nc(N2CCc3[nH]cnc3C2)c2cc[nH]c2n1,Percent Effect,"30 µM, 30.03 µM",75.2%
Cc1ccc(CNCc2cccc3cccnc23)c(OC2CCOC2)c1 (stereo not given),Percent Effect,"30 µM, 30.03 µM",98.1%
O=C(O)C(F)(F)F.O=C(c1ccsc1)N1CCC2(CCN(Cc3ccccn3)C2=O)C1 (stereo not given),Percent Effect,"30 µM, 30.03 µM",-3.251%
CCn1cc(NC(=O)C(C)n2ncc(Cl)c2C)c(C(=O)NC)n1 (stereo not given),Percent Effect,"30 µM, 30.03 µM",-19.95%
COc1cc(N2C[C@@H]3COC[C@]3(COCc3ccncc3)C2)ncn1.O=C(O)C(F)(F)F.O=C(O)C(F)(F)F,Percent Effect,"30 µM, 30.03 µM",-12.8%
Cc1ccc(N2CCCC(c3[nH]ncc3Cc3ccccc3)C2)nn1 (stereo not given),Percent Effect,"30 µM, 30.03 µM",42.86%
CC(C)c1nccc(CN(C)Cc2cnn(-c3ccccc3)c2)n1,Percent Effect,"30 µM, 30.03 µM",6.527%
COCC(=O)N1CCCC(COc2ccccc2C)C1 (stereo not given),Percent Effect,"30 µM, 30.03 µM",-51.53%
CC(C)c1ncc(CN2CCC(CO)C2)cn1.O=C(O)CC(O)(CC(=O)O)C(=O)O (stereo not given),Percent Effect,"30.3 µM, […]",-24.24%
O=C(NCc1cccnc1)N1CCC2(CC(=O)N(c3ccsc3)C2)C1.O=C(O)C(F)(F)F (stereo not given),Percent Effect,"30.3 µM, […]",-73.27%
Cc1ccsc1-c1cccc(-c2ccn(CC3CCNC3)n2)c1 (stereo not given),Percent Effect,"30 µM, 30.03 µM",33.01%
N[C@@H]1CCC[C@@H](Oc2ccc(F)cc2Oc2ccccc2)[C@@H]1O,Percent Effect,"30.3 µM, […]",101.1%
CN[C@@H]1CCC[C@@H](Oc2ccccc2Oc2ccc(C)cc2)[C@@H]1O,Percent Effect,"30.3 µM, […]",101%
N[C@@H]1CCC[C@@H](Oc2ccc(F)cc2Oc2cccc(F)c2)[C@@H]1O,Percent Effect,"30.3 µM, […]",3.71%
Cc1noc(C)c1C(=O)N[C@@H]1CCC[C@@H](Oc2ccccc2)[C@@H]1O,Percent Effect,"30.3 µM, […]",5.859%
CNCc1cc(F)ccc1Oc1ccc(F)cc1,Percent Effect,"30.3 µM, […]",-17.97%
CN(C(=O)c1ccon1)[C@@H]1CCC[C@@H](Oc2ccccc2)[C@@H]1O,Percent Effect,"30.3 µM, […]",-27.68%
Cc1cc(C)nc(N2CC[C@H](Oc3ccccc3F)[C@@H](O)CC2)n1,Percent Effect,"30.3 µM, […]",-2.702%
Cc1noc(C)c1C(=O)N[C@@H]1CC[C@@H](Oc2ccccc2)[C@@H]1O,Percent Effect,"30.3 µM, […]",-4.467%
Cc1ccc(Oc2cc(F)ccc2O[C@@H]2CCC[C@@H](N)[C@H]2O)cc1,Percent Effect,"30.3 µM, […]",100.7%
Cc1ccc(N2CC[C@H]3O[C@@H](C(=O)N4CCCCO4)CC[C@H]32)nn1.O=C(O)C(F)(F)F,Percent Effect,"30.3 µM, […]",-38.73%
Cc1cc(C(=O)N2CCc3nnc(N)cc3C2)c(C)n1-c1ccccc1,Percent Effect,10 µM,-23.32%
same,Percent Effect,"30.3 µM, […]",-29.37%
Cc1ccoc1-c1nnc(CN2CCn3c(C)nnc3C2)o1,Percent Effect,10 µM,-13.57%
same,Percent Effect,"30.3 µM, […]",-3.504%
CN(C)c1cc(C2CCCN(S(=O)(=O)c3cn[nH]c3)C2)ccn1 (stereo not given),Percent Effect,"30.3 µM, […]",-2.52%
Cc1cccc(CNc2cc(C3CCCNC3)ccn2)n1.Cl (stereo not given),Percent Effect,"30.3 µM, […]",3.917%
CCC1CN(C)c2ccccc2CN1C(=O)Nc1ccccc1OC (stereo not given),Percent Effect,"30.3 µM, […]",42.13%
CC(c1cccnc1)N(C)Cc1cc(O)c2cc(F)ccc2n1 (stereo not given),Percent Effect,"30 µM, 30.03 µM",-16.14%
Br.Cn1cc(CN2CCC(c3cc(COc4cccc(Cl)c4)[nH]n3)C2)cn1 (stereo not given),Percent Effect,"30.3 µM, […]",49.27%
O=C(O)C(F)(F)F.O=C(c1ccoc1)N1C[C@@H]2OCCN(c3ncccn3)[C@@H]2C1,Percent Effect,"30.3 µM, […]",-8.279%
Cc1cccc2[nH]c(-c3cn(C4CCNCC4)nn3)nc12,Percent Effect,"30 µM, 30.03 µM",-21.72%
Cc1ccc2[nH]c(-c3cn(C4CCNCC4)nn3)nc2c1C,Percent Effect,"30 µM, 30.03 µM",-22.65%
Cc1c(C)c(C)c2[nH]c(-c3cn(C4CCNCC4)nn3)nc2c1C,Percent Effect,"30 µM, 30.03 µM",91.25%
O=C(NCC1CC1)C1CCC2(CCN(C(=O)c3cccnc3)CC2)O1.O=C(O)C(F)(F)F (stereo not given),Percent Effect,"30.3 µM, […]",-34.45%
O=C([C@H]1C[C@@H]2CN(c3ncc(F)cn3)C[C@H]1O2)N1CCCC1,Percent Effect,"30.3 µM, […]",-1.674%
Cc1cccc(Cc2cc(C)nc(C3CCCNC3)c2)c1 (stereo not given),Percent Effect,"30.3 µM, […]",100.3%
Cc1nc(C2CCCNC2)cc(N(C)CCc2ccccc2)n1 (stereo not given),Percent Effect,"30.3 µM, […]",33.93%
Cc1cc(Cc2ccccc2)cc(C2CCCNC2)n1 (stereo not given),Percent Effect,"30.3 µM, […]",2.708%
Cc1cc(Nc2cnccn2)cc(C2CCCNC2)n1 (stereo not given),Percent Effect,"30.3 µM, […]",-9.252%
Cc1nc(NC2CCCCC2)cc(C2CCCNC2)n1.Cl (stereo not given),Percent Effect,"30.3 µM, […]",43.9%
Cc1cc(Cc2cccc(C(F)(F)F)c2)cc(C2CCCNC2)n1 (stereo not given),Percent Effect,"30.3 µM, […]",99.88%
Cc1cc(Cc2ccc(F)cc2)cc(C2CCCNC2)n1 (stereo not given),Percent Effect,"30.3 µM, […]",51.54%
